Test results published in PubChem BioAssay.
Calls of active or inactive are those of the source.

How the values were obtained:
[1] = compound effects on lung adenocarcinoma cell viability – A549, calcein-AM fluorescence, 48 h, basal, profiling panel (AID 1162); conditions: higher = more signal; also: test concentration not given here
[2] = compound effects on differentiated 3T3-L1 adipocyte viability – cell-based, 3T3-L1 adipocytes, calcein-AM fluorescence, 48 h, basal, profiling panel (AID 1163); conditions: 3T3-L1 adipocytes viability, higher = more signal; also: test concentration not given here
[3] = compound effects on hepatocellular carcinoma cell viability – HepG2, calcein-AM fluorescence, 48 h, basal, profiling panel (AID 1164); conditions: higher = more signal; also: test concentration not given here
[4] = compound effects on multiple myeloma cell viability – MM1S, calcein-AM fluorescence, 48 h, basal, profiling panel (AID 1165); conditions: higher = more signal; also: test concentration not given here
[5] = calcein-AM signal in unstimulated myeloma cells – cell-based, calcein-AM fluorescence, 48 h, PK04 Diversity Set, profiling panel (AID 1166); conditions: RPMI8226 myeloma viability, higher = more signal;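 also: cells grown under basal conditions without added stimulus; test concentration not given here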
[6] = JC-1 mitochondrial signal, unstimulated HepG2 cells – cell-based, JC-1 fluorescence, 24 h, 100 nL compound, profiling panel (AID 1167); conditions: HepG2 mitochondrial potential, higher = more signal; also: test concentration not given here
[7] = JC-1 mitochondrial signal, unstimulated adipocytes – cell-based, JC-1 fluorescence, 3T3-L1 adipocytes, 24 h, 100 nL compound, profiling panel (AID 1168); conditions: JC-1 mitochondrial fluorescence, higher = more signal, called active from +8 up or from −8 down; also: test concentration not given here
[8] = JC-1 mitochondrial signal, unstimulated myeloma cells – cell-based, JC-1 fluorescence, RPMI8226, 24 h, 100 nL compound, profiling panel (AID 1169); conditions: JC-1 mitochondrial potential fluorescence, higher = more signal; also: test concentration not given here
[9] = JC-1 mitochondrial signal, unstimulated MM1S myeloma – cell-based, JC-1 fluorescence, 24 h, 100 nL compound, profiling panel (AID 1170); conditions: MM1S mitochondrial potential, higher = more signal; also: test concentration not given here
[10] = resazurin metabolic signal in A549 cells – cell-based, resazurin fluorescence, 24 h, PK04 Diversity Set, profiling panel (AID 1171); conditions: A549 viability, higher = more signal, called active from +8 up or from −8 down; also: test concentration not given here
[11] = resazurin metabolic signal in HepG2 cells – cell-based, resazurin fluorescence, 24 h, PK04 Diversity Set, profiling panel (AID 1172); conditions: HepG2 viability, higher = more signal; also: test concentration not given here
[12] = budding yeast growth changes without added modifier – OD600, strain BY4716, 24 h, basal condition, primary screen (AID 1173); conditions: S. cerevisiae BY4716 growth, OD600, 24 h; higher = more signal, called active from +8 up or from −8 down
[13] = viability profiling in MM1S myeloma cells – cell-based, resazurin fluorescence, basal, 24 h, PK04 Diversity Set, profiling panel (AID 1174); conditions: higher = more signal, called active from +8 up or from −8 down; also: test concentration not given here
[14] = biological target: Dihydroorotate dehydrogenase (quinone), mitochondrial (Plasmodium falciparum (isolate 3D7)) (UniProt Q08210); experiment: inhibition of P. falciparum DHODH – biochemical, C-terminal His tag, absorbance 600 nm, primary screen (AID 1175); conditions: PfDHODH enzyme, DCIP absorbance 600 nm; higher = more signal, called active from +8 up or from −8 down;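 also: recombinant parasite enzyme with a five histidine tag at its C terminus; test concentration not given here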
[15] = growth modulation of vineyard yeast isolate – strain RM11-1a, OD600, basal, 24 h, primary screen (AID 1177);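 also: cultures grown under basal conditions with no added stressor; test concentration not given here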; conditions: S. cerevisiae RM11-1a growth, OD600, 24 h; higher = more signal, called active from +8 up or from −8 down
[16] = growth of efflux-deficient E. coli DRC39 – strain DRC39, OD650, 24 h, E. coli filamentation inducers, primary screen (AID 1178);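 also: growth measured as culture turbidity by optical density at 650 nm; test concentration not given here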; conditions: E. coli DRC39 acrAB, higher = more signal, called active from +8 up or from −8 down
[17] = growth of efflux-deficient E. coli DRC39 – strain DRC39, OD650, 48 h, E. coli filamentation inducers, primary screen (AID 1179);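 also: screen aims at cell division blockers that make cells filament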; conditions: E. coli DRC39 delta-acrAB growth, higher = more signal, called active from +8 up or from −8 down
[18] = viability profiling in RPMI8226 myeloma cells – cell-based, resazurin fluorescence, basal, 24 h, PK04 Diversity Set, profiling panel (AID 1180); conditions: higher = more signal;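 also: RPMI8826 multiple myeloma cell line at 5000 cells per well; test concentration not given here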
[19] = biological target: E3 ubiquitin-protein ligase XIAP (Homo sapiens) (UniProt P98170); experiment: small molecules binding XIAP protein – biophysical, small-molecule microarray, fluorescence 635 nm, primary screen (AID 1181); conditions: higher = more signal;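 also: score merges 667 nm emission and signal to noise over triplicate slides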
Sequence of E3 ubiquitin-protein ligase XIAP (Homo sapiens) (P98170 whole entry, looked up): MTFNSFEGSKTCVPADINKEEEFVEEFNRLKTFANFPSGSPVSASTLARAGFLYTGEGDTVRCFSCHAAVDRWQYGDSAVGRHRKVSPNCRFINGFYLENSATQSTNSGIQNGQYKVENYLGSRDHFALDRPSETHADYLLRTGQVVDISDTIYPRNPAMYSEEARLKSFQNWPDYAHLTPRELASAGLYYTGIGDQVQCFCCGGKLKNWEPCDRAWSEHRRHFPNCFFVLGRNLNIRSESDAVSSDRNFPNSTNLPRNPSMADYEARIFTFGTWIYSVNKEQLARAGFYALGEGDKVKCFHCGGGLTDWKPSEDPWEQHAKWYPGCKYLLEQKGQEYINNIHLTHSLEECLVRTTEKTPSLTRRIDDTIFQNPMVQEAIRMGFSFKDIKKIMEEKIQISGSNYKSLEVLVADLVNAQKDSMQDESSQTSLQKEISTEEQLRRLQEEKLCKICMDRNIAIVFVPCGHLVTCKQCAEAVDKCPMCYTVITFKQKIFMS

Sequence of Dihydroorotate dehydrogenase (quinone), mitochondrial (Plasmodium falciparum (isolate 3D7)) (Q08210 whole entry, looked up): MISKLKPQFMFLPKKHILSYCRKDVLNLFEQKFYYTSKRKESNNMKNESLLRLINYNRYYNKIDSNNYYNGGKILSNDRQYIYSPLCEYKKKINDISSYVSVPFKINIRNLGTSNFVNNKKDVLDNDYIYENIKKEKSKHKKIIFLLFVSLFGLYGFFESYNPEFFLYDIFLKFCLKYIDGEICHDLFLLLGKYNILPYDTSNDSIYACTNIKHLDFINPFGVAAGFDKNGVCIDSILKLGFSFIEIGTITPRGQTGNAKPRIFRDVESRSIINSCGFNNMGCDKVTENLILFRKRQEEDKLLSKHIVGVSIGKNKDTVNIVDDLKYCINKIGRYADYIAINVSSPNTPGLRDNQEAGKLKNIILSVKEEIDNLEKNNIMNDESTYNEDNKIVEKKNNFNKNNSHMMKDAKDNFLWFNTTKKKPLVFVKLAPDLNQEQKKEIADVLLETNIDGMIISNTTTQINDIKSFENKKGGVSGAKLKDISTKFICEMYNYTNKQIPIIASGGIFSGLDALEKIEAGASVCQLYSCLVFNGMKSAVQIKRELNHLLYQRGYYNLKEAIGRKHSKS

SMILES	z-score [1]	z-score [2]	z-score [3]	z-score [4]	z-score [5]	z-score [6]	z-score [7]	z-score [8]	z-score [9]	z-score [10]	z-score [11]	z-score [12]	z-score [13]	composite z-score [14]	z-score [15]	z-score [16]	z-score [17]	z-score [18]	composite z-score [19]
CO[C@H]1COC(=O)[C@H](CCSC)NC(=O)CC=C[C@@H](C)COC(=O)[C@@H](OCc2ccccc2)C=C[C@@H]1C	0.349	0.507	0.0042	0.199	-0.358	0.842	1.23 (inactive)	0.365	1.34	0.613 (inactive)	0.732	0.0539 (inactive)	1.06 (inactive)	0.292 (inactive)	0.449 (inactive)	0.607 (inactive)	0.26 (inactive)	0.658	-0.12
O=C1O[C@@H](c2ccccc2)[C@@H](c2ccccc2)N2[C@@H](c3ccc(O)cc3)[C@]3(C(=O)Nc4ccc(C#CC5(O)CCCCCC5)cc43)[C@@H](C(=O)Nc3nc4ccccc4s3)[C@H]12	1.46	2.07	0.417	-1.55	-1.97	-2.15	-0.444 (inactive)	-0.567	0.159	1.2 (inactive)	0.527	-0.657 (inactive)	1.19 (inactive)	-0.067 (inactive)	0.74 (inactive)	0.597 (inactive)	0.946 (inactive)	0.88	-0.184
C=CCNC(=O)[C@@H]1[C@H]2C(=O)O[C@H](c3ccccc3)[C@H](c3ccccc3)N2[C@H](c2ccc(OCCO)cc2)[C@@]12C(=O)N(C(=O)OCCOC)c1ccc(C#CC3(O)CCCCCC3)cc12	0.0803	3.14	-1.53	-1.07	-1.16	-1.43	0.738 (inactive)	-0.814	-1.05	0.338 (inactive)	0.14	-0.985 (inactive)	0.39 (inactive)	-1.57 (inactive)	0.442 (inactive)	0.862 (inactive)	0.351 (inactive)	0.239	0.276
CCOC(=O)C[C@H]1[C@H](OC(=O)c2cc3ccccc3oc2=O)[C@@H](NC(=O)c2ccc3ccccc3c2)c2cc(OCCCO)ccc2N1C(=O)c1ccc2ccccc2n1	0.418	1.48	-0.0664	0.555	0.167	0.158	-0.0237 (inactive)	-0.233	0.197	-0.194 (inactive)	0.272	-2.13 (inactive)	0.0578 (inactive)	-0.172 (inactive)	-1.06 (inactive)	2.52 (inactive)	1.23 (inactive)	-0.536	-0.0454
C=CC(=O)O[C@@H](Cc1ccccc1)[C@H]1C2C=CCCC=C2CN1Cc1cccc(Cl)c1 (stereo not given in full)	1.07	0.392	0.216	-3.14	-2.84	0.687	0.0156 (inactive)	-0.233	0.453	1.11 (inactive)	1.36	-2.29 (inactive)	0.399 (inactive)	0.566 (inactive)	-0.718 (inactive)	2.63 (inactive)	0.338 (inactive)	1.26	0.348
Cc1ccc(N2C(=O)c3ccccc3[C@](C)(C(=O)O)[C@@H]2c2ccc(CO)cc2)nc1	0.0643	0.937	-0.0479	-0.231	0.614	0.521	0.23 (inactive)	-0.167	0.25	0.755 (inactive)	0.522	-0.0489 (inactive)	1.28 (inactive)	0.217 (inactive)	0.826 (inactive)	0.826 (inactive)	0.396 (inactive)	1.27	-0.0641
C[C@@H]1CC[C@H]2C(=O)N3[C@@H](CC[C@@H](C)[C@@H]3c3cccc(N4CCOCC4)c3)C(=O)N2[C@H]1c1cccc(Br)c1	1.56	1.4	0.273	-0.775	-1.3	3.04	0.37 (inactive)	-0.779	0.521	1.36 (inactive)	1.05	-1.89 (inactive)	0.328 (inactive)	-0.0779 (inactive)	-0.123 (inactive)	0.401 (inactive)	0.238 (inactive)	1.37	-0.111
COCCOC(=O)N1C(=O)[C@@]2(c3cc(C#CCC(C(=O)OC)C(=O)OC)ccc31)[C@H](C(=O)N1CCN(c3ncccn3)CC1)[C@H]1C(=O)O[C@H](c3ccccc3)[C@H](c3ccccc3)N1[C@@H]2c1ccc(O)cc1	1.65	-0.287	2.17	0.613	-0.188	0.88	2.64 (inactive)	-0.203	-0.0423	0.0359 (inactive)	0.203	-0.746 (inactive)	0.805 (inactive)	-1.06 (inactive)	0.164 (inactive)	0.535 (inactive)	1.31 (inactive)	0.821	-0.0749
COc1ccc(CCNC(=O)[C@@]2(c3ccc([N+](=O)[O-])cc3)CC(=O)N(C(C)C)[C@@H]2c2ccc(CO)cc2)cc1	0.755	1.52	-0.627	0.701	0.159	-0.0592	-0.209 (inactive)	1.05	0.323	0.1 (inactive)	0.483	-1.12 (inactive)	1.56 (inactive)	-0.704 (inactive)	-1.28 (inactive)	0.793 (inactive)	0.479 (inactive)	1.19	-0.154
CO[C@H]1COC(=O)[C@H](C)COC(=O)[C@H](Cc2ccccc2)NC(=O)CC=C[C@H]1C	0.219	-0.0092	0.284	-0.0516	1.14	0.744	0.854 (inactive)	0.433	0.213	-0.36 (inactive)	0.492	-1.3 (inactive)	0.62 (inactive)	-0.393 (inactive)	-0.954 (inactive)	0.192 (inactive)	0.144 (inactive)	0.254	-0.267
